Test systems include SR leukemia; RPMI-8226 leukemia; OVCAR-8 ovarian; OVCAR-5 ovarian; OVCAR-4 ovarian; SK-OV-3 ovarian; IGROV1 ovarian; OVCAR-3 ovarian; HS 578T breast; NCI/ADR-RES ovarian; T-47D breast; BT-549 breast; MDA-MB-435 melanoma; SW-620 colon; MCF7 breast; HCT-116 colon; HCC-2998 colon; KM12 colon.
Assay in all cases: NCI-60 one-dose screen, 48 h (100 = growth as untreated, 0 = no growth, -100 = all killed)
Common to all, as to settings: 10 µM unless noted

This is part of a sample that, as a whole, favours compounds with a hit. Of some 83,000 tested, about 20% had one in any assay.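 96-well plates, one dose, 48 hours. Percent growth reported; active if below 10.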 Unmarked numbers belong to inactive results. Active and inactive are the calls of the source.

For the compound `O=C1C2C(c3cccs3)C=C(c3ccc(Cl)cc3)N2C(=S)N1c1ccccc1` (centres undefined), the growth with SR leukemia is 97.6%; in the experiment with RPMI-8226 leukemia it was 99.3%; in the experiment on OVCAR-8 ovarian, 97.8%; with OVCAR-5 ovarian, 96.5%; in the experiment with OVCAR-4 ovarian, 98.1%; in the experiment on SK-OV-3 ovarian, 109%. For the same compound, the growth in the experiment on IGROV1 ovarian is 93.2%; in the experiment on OVCAR-3 ovarian, 104%; in the experiment on HS 578T breast, 92.2%; in the experiment with NCI/ADR-RES ovarian, 103%; in the experiment on T-47D breast, 100%; in the experiment with BT-549 breast, 92.4%. Besides, the growth was 110% in the experiment on MDA-MB-435 melanoma; 102% with SW-620 colon; 90.9% in the experiment with MCF7 breast; 101% in the experiment on HCT-116 colon; 111% in the experiment with HCC-2998 colon; 104% in the experiment on KM12 colon.

Regarding `O=C(CNc1ncco1)Nc1ccc(S(=O)(=O)c2ccc(NC(=O)CNc3ncco3)cc2)cc1`, the growth in the experiment with SR leukemia is -0.678% (active); in the experiment on RPMI-8226 leukemia it was 11.2%; in the experiment with OVCAR-8 ovarian, -80.7% (active); with OVCAR-5 ovarian it was 28.5%; with OVCAR-4 ovarian, 17.5%; in the experiment with SK-OV-3 ovarian it was 76.1%. The growth in the experiment with IGROV1 ovarian was -10.3% (active); in the experiment on OVCAR-3 ovarian, 104%; in the experiment on HS 578T breast it was -4.97% (active); with NCI/ADR-RES ovarian, -12.5% (active); with T-47D breast, 29.3%; with BT-549 breast it was 43.9%. In addition, the growth with MDA-MB-435 melanoma is 3.01% (active); in the experiment on SW-620 colon, -82% (active); in the experiment on MCF7 breast, 18.9%; in the experiment on HCT-116 colon, -80.7% (active); with HCC-2998 colon, 76.4%; in the experiment with KM12 colon it was 94.8%.

As for `COc1cc(/C=C2\C(=O)N(CCOc3cc(O)c4c(=O)cc(-c5ccccc5)oc4c3)c3ccccc32)cc(OC)c1O`, the growth in the experiment with SR leukemia was 39%; in the experiment on RPMI-8226 leukemia, 84.1%; in the experiment with OVCAR-8 ovarian it was 69.9%; with OVCAR-5 ovarian it was 103%; in the experiment with OVCAR-4 ovarian, 82.3%; with SK-OV-3 ovarian it was 92.2%. Also, the growth in the experiment on IGROV1 ovarian was 74.4%; in the experiment with OVCAR-3 ovarian, 55%; with HS 578T breast, 45.5%; in the experiment with NCI/ADR-RES ovarian, 47.5%; with T-47D breast it was 65.4%; in the experiment on BT-549 breast, 51%. Besides, the growth with MDA-MB-435 melanoma is -40.2% (active); in the experiment on SW-620 colon it was 22.2%; with MCF7 breast it was 31%; with HCT-116 colon it was 28.2%; in the experiment on HCC-2998 colon, 80%; in the experiment with KM12 colon, 51.2%.

For the compound `COc1ccc(S(=O)(=O)NC2c3ccccc3CC2O)cc1OC` (centres undefined), the growth is 100% with SR leukemia; 104% with RPMI-8226 leukemia; 107% in the experiment on OVCAR-8 ovarian; 104% in the experiment with OVCAR-5 ovarian; 117% in the experiment on OVCAR-4 ovarian; 115% in the experiment on SK-OV-3 ovarian. In addition, the growth is 106% in the experiment with IGROV1 ovarian; 112% with OVCAR-3 ovarian; 98.8% in the experiment with HS 578T breast; 105% in the experiment on NCI/ADR-RES ovarian; 105% in the experiment on T-47D breast; 112% with BT-549 breast. In addition, the growth in the experiment with MDA-MB-435 melanoma is 105%; with SW-620 colon, 100%; with MCF7 breast, 97.3%; with HCT-116 colon, 104%; in the experiment with HCC-2998 colon it was 99.8%; in the experiment with KM12 colon, 101%.

Take `COc1ccc(/C=N/NC(=O)Cn2nnc3ccccc32)cc1`: the growth with SR leukemia is 96%; in the experiment on RPMI-8226 leukemia it was 101%; in the experiment on OVCAR-8 ovarian it was 96.7%; in the experiment on OVCAR-5 ovarian it was 104%; in the experiment on OVCAR-4 ovarian, 115%; in the experiment with SK-OV-3 ovarian, 95.5%. For the same compound, the growth in the experiment with IGROV1 ovarian was 95.9%; in the experiment on OVCAR-3 ovarian, 95%; with HS 578T breast, 77.6%; with NCI/ADR-RES ovarian it was 104%; in the experiment on T-47D breast, 92.1%; with BT-549 breast, 107%. Also, the growth in the experiment on MDA-MB-435 melanoma is 98.2%; in the experiment on SW-620 colon it was 92.9%; with MCF7 breast it was 86.4%; with HCT-116 colon it was 93.7%; with HCC-2998 colon, 116%; with KM12 colon it was 90.7%.

In the case of `Cc1c(N2CCCCC2)[nH]c2ccccc12`, the growth in the experiment with SR leukemia is 119%; in the experiment with RPMI-8226 leukemia it was 62.6%; with OVCAR-8 ovarian, 105%; with OVCAR-5 ovarian, 124%; with OVCAR-4 ovarian it was 142%; in the experiment with SK-OV-3 ovarian, 118%. In addition, the growth was 136% in the experiment with IGROV1 ovarian; 125% in the experiment with OVCAR-3 ovarian; 96.2% in the experiment with HS 578T breast; 107% in the experiment with NCI/ADR-RES ovarian; 110% in the experiment on T-47D breast; 121% in the experiment on BT-549 breast. For the same compound, the growth was 103% in the experiment on MDA-MB-435 melanoma; 100% with SW-620 colon; 111% with MCF7 breast; 105% in the experiment on HCT-116 colon; 113% with HCC-2998 colon; 113% with KM12 colon.

Take `O=C1/C(=C/c2ccc(-c3ccc(Cl)cc3)o2)SC(=S)N1CCc1ccc(O)cc1`: the growth in the experiment on SR leukemia was 24.5%; in the experiment with RPMI-8226 leukemia it was 55.5%; in the experiment on OVCAR-8 ovarian it was 16.4%; with OVCAR-5 ovarian it was 75.2%; with OVCAR-4 ovarian it was 25.6%; in the experiment with SK-OV-3 ovarian, 44.8%. Also, the growth with IGROV1 ovarian was 31.8%; in the experiment on OVCAR-3 ovarian, 24.1%; in the experiment on HS 578T breast, 36.6%; with NCI/ADR-RES ovarian, 77.3%; with T-47D breast, 43.9%; in the experiment with BT-549 breast, 64.6%. Besides, the growth in the experiment on MDA-MB-435 melanoma is 19.7%; in the experiment on SW-620 colon, 26.6%; with MCF7 breast, 77.9%; with HCT-116 colon, 48.8%; in the experiment with HCC-2998 colon, 89.6%; with KM12 colon it was 22.9%.

As for `FC(F)(F)c1cccc(-c2nnn(Cc3cc(-c4cccc(Cl)c4)no3)n2)c1`, the growth with SR leukemia was 96.2%; with RPMI-8226 leukemia it was 102%; in the experiment on OVCAR-8 ovarian, 101%; in the experiment with OVCAR-5 ovarian, 101%; with OVCAR-4 ovarian it was 116%; in the experiment on SK-OV-3 ovarian it was 98.8%. The growth in the experiment with IGROV1 ovarian is 104%; in the experiment on OVCAR-3 ovarian it was 114%; with HS 578T breast, 107%; in the experiment with NCI/ADR-RES ovarian, 108%; in the experiment with T-47D breast it was 108%; in the experiment on BT-549 breast, 97.7%. The growth is 105% in the experiment with MDA-MB-435 melanoma; 106% in the experiment on SW-620 colon; 99.1% in the experiment with MCF7 breast; 96.7% with HCT-116 colon; 103% in the experiment on HCC-2998 colon; 102% in the experiment with KM12 colon.
